High-throughput results as filed in PubChem.
Compounds with a hit are over-represented: about 3.7% of the library has one in this group of screens.
rRNA inh HTS: reduced GFP signal of wild-type E. coli, primary screen, bacterial rRNA inhibitor project, GFP/RFP fluorescence, OD600, single point; E. coli WT GFP vs humanized-ribosome RFP mutants, 24 h; active compounds read low; DMSO median 0, no signal -100; hit rate 1.6% among 350,000; GFP signal change (wild-type ribosome), % (no concentration beside the values);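 active means significant combined selectivity score with lowered wild-type GFP, culture density cut under 30%, mutant RFP and density less affected; inactive means any of these conditions unmet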
AF4-AF9 inh: inhibitors of AF4 peptide binding to AF9, primary screen, biochemical, AlphaScreen, biotin-AF4 peptide, FLAG-AF9, single point | Protein AF-9 (Homo sapiens), P42568 | inhibition, % at 10 µM | hit rate 0.47% among 350,000;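 active means every replicate reaching a set inhibition limit, whatever the replicate mean, cut at about 25% in these data; inconclusive means mean inhibition reaches that limit but some replicates miss it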;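 further: 0% = plate neutral control median and 100% = total signal loss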
Target sequence (P42568 whole entry, looked up): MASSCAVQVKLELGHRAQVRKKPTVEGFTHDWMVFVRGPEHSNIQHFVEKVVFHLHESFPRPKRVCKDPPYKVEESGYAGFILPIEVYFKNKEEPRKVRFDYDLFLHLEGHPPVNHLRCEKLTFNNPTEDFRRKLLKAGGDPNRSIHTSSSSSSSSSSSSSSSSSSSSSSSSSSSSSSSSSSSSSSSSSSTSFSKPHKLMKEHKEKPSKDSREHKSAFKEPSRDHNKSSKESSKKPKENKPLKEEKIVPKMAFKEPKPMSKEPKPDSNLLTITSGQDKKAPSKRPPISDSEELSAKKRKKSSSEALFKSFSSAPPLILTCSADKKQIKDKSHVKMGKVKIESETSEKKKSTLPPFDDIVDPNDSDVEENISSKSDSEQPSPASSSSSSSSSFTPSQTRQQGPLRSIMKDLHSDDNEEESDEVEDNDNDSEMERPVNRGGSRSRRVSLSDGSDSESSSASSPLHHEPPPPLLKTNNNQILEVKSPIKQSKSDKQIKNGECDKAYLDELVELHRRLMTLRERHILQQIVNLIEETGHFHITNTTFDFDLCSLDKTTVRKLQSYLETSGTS
Wnt act: Wnt/beta-catenin pathway activators, primary screen, cell-based, plate reader, single point | Wnt/beta-catenin reporter cell assay, activator | hit rate 1.2% among 300,000 | AID 743398, 2014 | activation, % at 9.35 µM; in the data active means activation above about 30%, passing the limit was not always enough; inconclusive means no clear call, values can overlap the other calls;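 further: 0% = neutral control wells and 100% = positive control wells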
esBAF inh: Bmi1 luciferase reporter increase in mESCs, primary screen, esBAF inhibitor project, mouse ES cells, Bmi1 luciferase knock-in, single point; reporter increase, % at 12.5 µM; hit rate 2% among 350,000; AID 602393, 2012; 24 h; 100% = twice the neutral-well signal; in the data active means activation above about 40%; inconclusive means no clear call, values can overlap the other calls;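 further: 0% = median of the plate's neutral control wells and 100% = double that signal; a rise in the Bmi1 reporter signal indicates esBAF inhibition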
MITF TRPM1 HTS: activators of MITF-driven TRPM1 promoter reporter, primary screen, cell-based, SK-MEL-5, luciferase, single point; SK-MEL-5 TRPM1-promoter luciferase, 24 h; % of positive control, neutral wells = 0; activation, % at 12.5 µM; hit rate 0.75% among 300,000; AID 588334, 2011;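 active means mean activation of at least 80% with every replicate also reaching 80%; inconclusive means mean reaches 80% but some replicate falls short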;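 further: 0% = neutral control wells and 100% = parthenolide positive control wells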
An asterisk follows results filed as active.

For CCOC(=O)N1CCC(N(CCOC)C(=O)Nc2ccc(Cl)cc2)CC1 the results were rRNA inh HTS -16*, AF4-AF9 inh -3, Wnt act 1, esBAF inh 3 and MITF TRPM1 HTS 1.
CC(C)Cc1ccc(C(C)C(N)=Nc2ccc(O)cc2)cc1 (stereo not drawn) was read as rRNA inh HTS -44*, AF4-AF9 inh 4, Wnt act 3 and esBAF inh -11.
For O=C(C[C@@H]1CC[C@@H]2[C@H](COC[C@@H](O)CN2S(=O)(=O)c2ccc(F)cc2)O1)NCCN1CCCCC1 the results were rRNA inh HTS 5, AF4-AF9 inh 1 and esBAF inh 2.
Screening CN1CCc2c(sc(NC(=O)c3ccc4ccccc4c3)c2C(N)=O)C1 returned esBAF inh -15 and MITF TRPM1 HTS 121*.
Screening COc1ccc(-n2c(-c3ccc(Cl)cc3)c[n+]3c2CCCCC3)cc1 returned rRNA inh HTS -32*, AF4-AF9 inh -3 and Wnt act 0.
`Cc1c(-c2nc(-c3ccncc3)no2)cccc1[N+](=O)[O-]` gave rRNA inh HTS 7, AF4-AF9 inh -2, Wnt act 0 and MITF TRPM1 HTS 12.
O=C(Cc1ccccc1)N/N=C/c1ccc(OC(=O)/C=C\c2ccco2)cc1 was read as Wnt act 104*, esBAF inh -1 and MITF TRPM1 HTS -8.
For COCCCn1c(SCC(=O)Nc2ccc(C(C)=O)cc2)nc2ccccc2c1=O the results were esBAF inh 66*.
Nn1c(SCc2ccc(F)cc2)nnc1-c1ccccn1 was read as rRNA inh HTS 0, AF4-AF9 inh 0 and Wnt act 22.
Clc1ccc(-n2nnc(-c3cccnc3Cl)n2)cc1Cl was read as rRNA inh HTS 13, AF4-AF9 inh -25, Wnt act 30, esBAF inh 55* and MITF TRPM1 HTS 95*.
`O=C(CSc1ccc(-c2cccnc2)nn1)N1CCCc2ccccc21` gave rRNA inh HTS -23*, AF4-AF9 inh -6 and Wnt act -1.
Screening O=C(N[C@H]1CC[C@H](CCNS(=O)(=O)c2ccc(Cl)cc2)O[C@@H]1CO)c1cccnc1 returned rRNA inh HTS -8, AF4-AF9 inh 0 and esBAF inh -2.
For CCOc1ccc(NC(=O)CCC(=O)c2ccc(Br)cc2)cc1 the results were rRNA inh HTS 0, AF4-AF9 inh -1, Wnt act 0, esBAF inh -3 and MITF TRPM1 HTS -3.
`COc1cc2c(cc1OC)C(NC(=O)C(F)(F)F)C/C2=N\O` (stereo not drawn) gave rRNA inh HTS 8, AF4-AF9 inh 1, Wnt act -3 and MITF TRPM1 HTS -7.
Screening COc1ccc(-c2nn(-c3ccccc3)cc2C#N)cc1 returned esBAF inh 45* and MITF TRPM1 HTS 105*.
`COCCNc1ccc(N2C(=O)CCCC2=O)cc1[N+](=O)[O-]` gave rRNA inh HTS 5, AF4-AF9 inh -1, Wnt act 4, esBAF inh -2 and MITF TRPM1 HTS 9.
Screening COC(=O)c1ccc(N=NN2CCCCC2)cc1 returned rRNA inh HTS -21, AF4-AF9 inh -1, Wnt act 0 and MITF TRPM1 HTS 89*.
`O=C(/C=C/c1cccs1)Nc1nncs1` gave rRNA inh HTS 10, AF4-AF9 inh -6, Wnt act 16 and MITF TRPM1 HTS 61.
For CC1=C(C(=O)OCc2ccccc2)C(c2ccc(C#N)cc2)NC(=O)N1CCCC(=O)O (stereo not drawn) the results were rRNA inh HTS -17*, AF4-AF9 inh 3, Wnt act -4, esBAF inh 3 and MITF TRPM1 HTS 7.
For COc1ccc(NC(=O)N(C)C[C@H]2Oc3ccc(NC(=O)C4CCCCC4)cc3C(=O)N([C@@H](C)CO)C[C@H]2C)cc1 the results were rRNA inh HTS 2, AF4-AF9 inh -3 and esBAF inh 4.
Cc1nc(CNS(=O)(=O)c2ccccc2F)cs1 was read as rRNA inh HTS 2, AF4-AF9 inh -8, Wnt act -3 and esBAF inh 0.
`CC(=O)c1cccc(NC(=O)c2ccc(OCc3c(C)noc3C)cc2)c1` gave rRNA inh HTS 0, AF4-AF9 inh 0, Wnt act -1, esBAF inh 15 and MITF TRPM1 HTS 3.
Cc1csc(NC(=O)c2ccc(Br)s2)n1 was read as rRNA inh HTS -5, AF4-AF9 inh 4, Wnt act 23, esBAF inh 57* and MITF TRPM1 HTS 22.
Screening COc1ccccc1C(=O)COC(=O)COc1cccc2c1OC(C)(C)C2 returned rRNA inh HTS 12, AF4-AF9 inh -1, Wnt act 3, esBAF inh -8 and MITF TRPM1 HTS 0.
`CCCNC(=O)Nc1ccc2c(c1)OC[C@@H](C)N(Cc1ccc(-c3ccccn3)cc1)C[C@@H](C)[C@H](OC)CN(C)C2=O` gave rRNA inh HTS -1, AF4-AF9 inh 3 and esBAF inh 37.
For COCCOC(=O)c1[nH]c2c(c1C)C(=O)C(C(=O)OC)C(C)C2 (stereo not drawn) the results were rRNA inh HTS 1, AF4-AF9 inh 1, Wnt act 7, esBAF inh 31 and MITF TRPM1 HTS 73.
Screening Nc1nc(N)nc(-c2cccc(Br)c2)n1 returned rRNA inh HTS -6, AF4-AF9 inh -1, Wnt act 36*, esBAF inh 38 and MITF TRPM1 HTS 41.
`Nc1ccc(N=Nc2ccc(N)cc2)cc1` gave rRNA inh HTS -25*, AF4-AF9 inh 9, Wnt act 16 and MITF TRPM1 HTS 8.
For Cc1ccsc1/C=N/NC(=O)c1ccc2c(c1)OCCO2 the results were rRNA inh HTS -2, AF4-AF9 inh 0, Wnt act -3 and esBAF inh -53.
Screening O=C(O)c1cccc(-c2csc(C(O)c3ccccc3)n2)c1 (stereo not drawn) returned rRNA inh HTS 0, AF4-AF9 inh -2, Wnt act 35* and esBAF inh 43*.
COc1ccc(C)cc1-n1c(=O)c2ccccc2c2ccccc2c1=O was read as rRNA inh HTS -26*, AF4-AF9 inh -1, Wnt act 0 and MITF TRPM1 HTS -7.
For O=C(NC1CCCC1)N1CC(=O)N2[C@H](C1)[C@@H](c1ccc(/C=C/c3ccccc3)cc1)[C@@H]2CO the results were rRNA inh HTS -7 and AF4-AF9 inh 25*.
For CC(=O)Nc1nc2ccc(NC(=O)c3ccco3)cc2s1 the results were Wnt act 0, esBAF inh 14 and MITF TRPM1 HTS 34.
`COc1ccc(-c2csc(NC(=O)CC(C)C)n2)cc1` gave Wnt act 53* and MITF TRPM1 HTS 64.
Screening COc1cc(C(=O)Oc2ccc(C(=S)N3CCOCC3)cc2)cc(OC)c1OC returned rRNA inh HTS 7, AF4-AF9 inh -1, Wnt act 5 and esBAF inh 0.
`CCc1nnc(NC(=O)c2ccc3ncsc3c2)s1` gave rRNA inh HTS 9, AF4-AF9 inh 16, Wnt act 34*, esBAF inh 27 and MITF TRPM1 HTS 45.
